# Assay outcomes (PubChem BioAssay)
# Rows were chosen to be rich in hits. Some 1.1% of all compounds tested hit in one or more screens of this group.
# LRH-1 inv ag: NR5A2 inverse agonism in reporter assay; inhibition, % at 3.6 µM; O00482; hit rate 0.13% among 360,000; HEK293T StAR-luciferase reporter, LRH-1 transfected, 24 h;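 active means inhibition above the mean inhibition of all tested compounds plus 3 SD, cut at about 73% in these data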;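 further: 0% = DMSO wells and 100% = reporter-only cells lacking LRH-1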
# Target sequence (O00482 whole entry, looked up): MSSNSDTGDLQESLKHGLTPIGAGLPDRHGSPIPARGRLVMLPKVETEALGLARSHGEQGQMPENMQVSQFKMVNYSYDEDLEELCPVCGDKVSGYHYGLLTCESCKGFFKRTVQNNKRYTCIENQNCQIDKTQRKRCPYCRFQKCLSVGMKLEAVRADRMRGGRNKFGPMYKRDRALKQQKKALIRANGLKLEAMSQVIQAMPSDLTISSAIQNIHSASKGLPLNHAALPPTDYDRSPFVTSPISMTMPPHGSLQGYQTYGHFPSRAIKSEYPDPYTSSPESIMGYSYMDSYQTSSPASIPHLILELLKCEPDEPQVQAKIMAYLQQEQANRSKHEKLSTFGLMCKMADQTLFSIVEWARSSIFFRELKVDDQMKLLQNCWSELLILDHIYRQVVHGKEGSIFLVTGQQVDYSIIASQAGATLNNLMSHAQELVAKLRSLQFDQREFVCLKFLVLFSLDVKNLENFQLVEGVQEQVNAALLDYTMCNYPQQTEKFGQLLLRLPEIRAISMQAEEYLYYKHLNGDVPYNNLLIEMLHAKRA
# GalR3 antag: human GalR3 antagonism | HEK293 GalR3-CNG cAMP membrane potential fluorescence; galR3 body fused to GalR1 C-terminus | AID 651719 | O60755 | inhibition, % at 3 µM | hit rate 0.44% among 360,000;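 active means inhibition above the screen-wide average plus 3 SD, cut at about 13% in these data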;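 further: forskolin and galanin both at EC90 stimulate the cells; cAMP rise reported by CNG channel membrane potential dye signal; 0% = forskolin plus galanin with DMSO and 100% = forskolin alone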
# SRC1 inh: inhibitors of human steroid receptor coactivator 1 (SRC1); Q15788; HEK293 GAL4-SRC1 luciferase reporter, luminescence; inhibition, % at 3.6 µM; hit rate 0.12% among 360,000;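 active means inhibition above the campaign mean plus 3 SD, with each screening campaign given its own cutoff, cut at about 60% in these data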;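 further: 0% = DMSO treated cells and 100% = gossypol at 36 µM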
# NR2F2 inh: blocks human COUP-TFII nuclear receptor; HEK293T NGFI-A luciferase reporter, luminescence; inhibition, % at 8.6 µM; hit rate 0.7% among 370,000; AID 686940;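 active means inhibition above a per-plate cutoff, mean inhibition of test wells between control levels plus 3 SD, cut at about 38% in these data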;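 further: cells cotransfected with COUP-TFII expression vector driving the NGFI-A reporter; 0% = median of COUP-TF2 test wells and 100% = reporter-only cells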
# SRC2 inh: human SRC2 (NCOA2) inhibition | hit rate 0.17% among 370,000 | AID 651957 | HEK293 GAL4-SRC2 luciferase reporter, luminescence | Q15596 | inhibition, % at 9 µM;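 active means inhibition above the mean inhibition of all tested compounds plus 3 SD, set per campaign, cut at about 52% in these data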;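 further: 0% = DMSO treated cells and 100% = cells given Gossypol at 36 µM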
# SRC3 inh: human NCOA3 inhibition | Q9Y6Q9 | HEK293 GAL4-SRC3 luciferase reporter, luminescence | inhibition, % at 3.6 µM | hit rate 0.17% among 360,000 | AID 588352;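 active means inhibition above a per-campaign cutoff, the mean of all compounds plus 3 SD, cut at about 60% in these data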;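 further: 0% = DMSO-treated cells and 100% = gossypol-treated cells at 36 µM; higher means less SRC3-driven luciferase light from the GAL4 reporter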
# VP16 Luc counter: VP16 inhibition counter-screen for COUP-TFII; shares compounds with NR2F2 inh; HEK293 Gal4-VP16 luciferase reporter, luminescence; inhibition, % at 8.5 µM; hit rate 25% among 2,500; AID 687007; in the data active means inhibition above about 13%
# NR2F2 inh conf: confirmation of human COUP-TFII (NR2F2) inhibitors; AID 687008; HEK293 NGFI-A luciferase reporter, luminescence; inhibition, % at 8.5 µM; hit rate 45% among 2,500; shares compounds with NR2F2 inh;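 active means mean inhibition over three repeats above a set limit taken from the earlier primary screen, cut at about 38% in these data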;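 further: 100% = cells given the luciferase reporter alone without the COUP-TF2 vector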
# * hit, by the source's call; . = no result given.
SMILES,LRH-1 inv ag,GalR3 antag,SRC1 inh,NR2F2 inh,SRC2 inh,SRC3 inh,VP16 Luc counter,NR2F2 inh conf
O=C(Nc1cc(S(=O)(=O)N2CCCCC2)ccc1O)c1ccccc1NS(=O)(=O)c1ccc(F)cc1,-22,-6,-6,-8,16,-9,.,.
COC(=O)C1CN(Cc2ccccc2)CCS(=O)(=O)N1Cc1ccc(Cl)cc1 (stereo not drawn),.,.,.,3,16,.,.,.
CC1Cc2cc(-c3csc(NC(=O)Cc4ccccc4)n3)ccc2N1S(C)(=O)=O (stereo not drawn),37,-9,15,75*,15,46,-11,49*
Cn1c(=O)cc(OCCCC(=O)Nc2cc(-c3cn[nH]c3)ccn2)c2ccccc21,.,.,.,55*,.,.,35*,36
CCCCCCCCCCOC(=O)Cn1c(COc2ccccc2OC)[n+](C)c2ccccc21,22,4,15,44*,-26,11,4,36
Cc1ccc(-n2nc3c(=O)n(CC(=O)NCCCc4ccccc4)nc(C)c3c2C)cc1,-7,-9,-11,12,-16,15,.,.
COc1cc(-c2cc(N)n(S(=O)(=O)c3ccc(F)cc3)n2)cc(OC)c1OC,-8,1,-2,-26,-20,-1,.,.
C#CC[N+](C)(C)CCCCCCCCCC,26,-2,41,47*,33,41,-2,18
COC(=O)c1cn(-c2ccc3c(c2)[C@]2(CC(=O)N(C)C2c2ccccc2)C(=O)N3CC(C)C)nn1 (stereo partly drawn),.,.,.,10,-11,.,.,.
CN(C)S(=O)(=O)c1cccc(NC(=O)CNc2cccc(S(=O)(=O)N3CCCCC3)c2)c1,33,-9,19,45*,5,24,3,20
O=C(OC(c1ccccc1)c1nccc2ccccc12)c1ccccc1 (stereo not drawn),76*,-7,67*,81*,61*,70*,53*,87*
COc1cccc(COc2ncnc3sccc23)c1,-3,0,1,10,-1,14,.,.
CS(=O)(=O)N(CC(=O)N1CCN(c2cccc(Cl)c2)CC1)C1CCCCC1,2,-3,-16,-5,19,14,.,.
CCCCCCCCN1C(=O)[C@@H](CC(=O)N2CCN(C(=O)OCC)CC2)C[C@@]2(C(=O)OC)C1=C[C@H](COCc1ccccc1)O[C@@H]2C,.,.,.,14,10,.,.,.
CCC(C)NC(=S)Nc1ccc(C(=O)OC)cc1 (stereo not drawn),-20,-4,12,39*,15,-8,-37,-13
CCOc1cc(CNCc2ccncc2)cc(Br)c1OCc1ccccc1F,30,-4,0,38*,13,10,11,34
Cc1cc(C2=NNC(=NC3CC3)SC2)c(C)n1-c1ccccc1F,89*,-1,93*,97*,93*,89*,94*,108*
C/C(=N\Nc1nc2ccccc2[nH]1)c1cc2ccccc2o1,-23,-12,-49,-12,-56,-22,.,.
COc1ccc(CCNC(=O)CCNC(=O)c2ccc([N+](=O)[O-])cc2)cc1,15,-10,9,39*,19,4,4,3
S=C(NN=C(c1ccccc1)c1ccccn1)N(Cc1ccccn1)Cc1ccccn1,70,-6,66*,54*,23,71*,3,45*
CCOC(=O)c1c(CN2CCN(CCO)CC2)n(-c2ccccc2)c2cc(Br)c(O)cc12,2,2,-25,43*,16,-3,2,-4
O=C1/C(=C/c2ccccc2)CN(C(=O)CCN2CCOCC2)C/C1=C\c1ccccc1,53,1,-45,57*,13,13,35*,26
Cc1ccc(C)c(N2CCN(C(=O)CCS(=O)(=O)c3ccc4c(c3)NC(=O)CO4)CC2)c1,30,-9,28,42*,40,37,5,23
C#CCNC(=O)C[C@@H]1C(=O)N(CC=C)/C2=C/CCCCC[C@]21C(=O)OCC,.,.,.,12,-30,.,.,.
COc1ccc(OCC(O)CNC(=O)c2ccc(Br)cc2)cc1 (stereo not drawn),-13,-7,-6,-7,-9,0,.,.
SMILES,LRH-1 inv ag,GalR3 antag,SRC1 inh,NR2F2 inh,SRC2 inh,SRC3 inh,VP16 Luc counter,NR2F2 inh conf
COc1cc2c(cc1OC)/C(=C/C(=O)c1cccc([N+](=O)[O-])c1)NCC2,21,11,-5,-1,2,-44,.,.
O=C(Nc1ccc(Oc2ccccc2)cc1)C1CCCN1S(=O)(=O)c1cccc2cccnc12 (stereo not drawn),.,.,.,42*,19,.,13,35
CC(c1ccc(O)cc1)c1cn(C)c2ccccc12 (stereo not drawn),.,.,.,-9,-9,.,.,.
CC(=O)CC[C@H]1CC[C@]2(CCCN(C(=O)c3ccco3)C2)O1,.,.,.,4,2,.,.,.
CC(C)CNc1cccc2c1S(=O)(=O)N(Cc1cn(Cc3cccc(C(F)(F)F)c3)nn1)Cc1ccccc1O2,.,.,.,14,20,.,.,.
COc1ccc(C(=O)Nc2ccccc2C(=O)NC(Cc2ccc(O)cc2)C(=O)NNC(=O)c2ccc(C)cc2)cc1 (stereo not drawn),-4,4,-17,2,-10,-6,.,.
COC(=O)c1ccc(NC(=O)c2sc3nc(-c4ccccc4)cn3c2C)cc1,-20,-4,0,-12,-15,13,.,.
CN(CCc1ccccn1)C(=O)Cn1nc(-c2ccccc2)ccc1=O,.,.,.,-30,-4,.,.,.
Cc1ccc2[nH]cc(/C=C/c3cc[n+](C)cc3)c2c1,67,-8,39,43*,-6,57,7,32
Clc1ccc(-c2nnc(CSc3nnc(-c4cccs4)n3Cc3ccccc3)o2)cc1,41,3,27,51*,25,21,8,47*
COc1cccc2c1C(=O)c1c(O)c3c(c(O)c1C2=O)CC(O)(C(C)=O)CC3OC1CC(N(C)C)C(O)C(C)O1 (stereo not drawn),97*,-3,75*,53*,55*,85*,15*,20
CN1CCN(C(=S)NC(=O)c2ccc(Br)cc2)CC1,-3,-6,14,2,-2,17,.,.
CN=C1NC(=O)/C(=C\c2cc(C)n(-c3ccccc3F)c2C)S1,.,.,.,-18,.,.,.,.
CCC(C)[C@H](NC(=O)OC(C)(C)C)C(=O)N[C@@H](Cc1ccccc1)C(=O)OC (stereo partly drawn),.,.,.,9,5,.,.,.
COc1ccc(-c2cc(C(=O)Nc3cccc(O)c3)no2)cc1,-42,-12,-33,50*,9,-30,-7,8
COC(=O)[C@]12C[C@H](CC(=O)NCC3CCCCC3)C(=O)N(Cc3ccco3)C1=C[C@H](COCc1ccccc1)O[C@@H]2C,.,.,.,-20,1,.,.,.
COC(=O)c1cc(N/C(N)=N/c2nc(C)cc(C)n2)cc(C(=O)OC)c1,37,-1,27,42*,25,37,-5,29
O=C(CCCN1C(=O)/C(=C/c2ccccc2Cl)SC1=S)NNC(=O)c1cccnc1,20,3,18,54*,79*,18,3,16
